# High-throughput results from PubChem BioAssay.
# Six1-Eya2 inh – inhibitors of human Six1/Eya2 interaction | Q15475+O00167 | AlphaScreen GST-Six1/His-Eya2 binding, biochemical; stronger effect = lower value | activity change, % (concentration not given with the values) | actives 0.56% (n = 360,000) | AID 651725; in the data active = activity change below about -65%; inconclusive = mostly about -30% to -63%; also: % is scaled to controls: 0 for no effect and ±100 for the full control effect
#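 Homogeneous AlphaScreen proximity assay pairing GST-Six1 with His-tagged Eya2 (added as 5X mix: 250 nM and 500 nM) in 50 mM Tris pH 8.0, 300 mM NaCl, 1 mM TCEP. Glutathione donor and nickel acceptor beads; 1 h, 37 °C, dark.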
# CtBP-E1A blk – inhibitors of CtBP/E1A interaction | AlphaScreen GST-E1A/His-CtBP binding, 1536-well; stronger effect = lower value | activity change, % (concentration not given with the values) | actives 0.49% (n = 340,000) | AID 651724; in the data active = activity change below about -65%; inconclusive = mostly about -30% to -63%; also: % is scaled to controls: 0 for no effect and ±100 for the full control effect
#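 AlphaScreen with 125 nM GST-E1A and 125 nM His-CtBP (5X stocks) in Tris pH 8.0, 300 mM NaCl, BSA, Tween 20, TCEP. Compounds preincubated 2 h at 37 deg C, then glutathione donor/nickel acceptor beads added for 1 h at 37 deg C in dark.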
# HP1b binding inh – inhibitors of HP1-beta chromodomain binding to methylated histone tails. AID 540317. P83916. Potency, µM (doses to about 114 µM), for inactives: at the highest dose activity change, negative = inhibition, most hits filed as inhibitors. actives 0.56% (n = 390,000). AlphaScreen HP1-beta / biotin-H3K9me3 peptide binding; also: potency is read from the fitted curve at half-maximal effect; nearly all actives have a fitted effect of over 70% in size
#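 Compound inhibition of the preformed complex between 50 nM HP1-beta and 50 nM biotinylated H3K9me3 peptide was read by AlphaScreen. Buffer was PBS pH 7.4 with 0.01% Tween-20. Incubations ran 30 min at room temperature, with 10 ug/mL donor/acceptor beads.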
# BAZ2B inh – blocks human BAZ2B; Q9UIF8; AlphaScreen BAZ2B-H3K14Ac peptide displacement; Potency, µM (top dose mostly 114 µM), for the others: at the top dose activity change, negative = inhibition, actives largely listed as inhibitors; actives 4.4% (n = 360,000); AID 504333; also: potency is read from the fitted curve at half-maximal effect; % is scaled to controls: 0 for no effect and ±100 for the full control effect; nearly all actives have a fitted effect of over 60% in size
#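 Protein-peptide AlphaScreen: BAZ2B 50 nM, b-H3K14Ac 50 nM, 1x PBS pH 7.4 + 0.01% Tween-20. Preincubation 30 min RT; cpd 30 min RT (top 110 uM); beads 20 min RT, light-protected.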
# JMJD2A Tudor inh – JMJD2A Tudor domain (human) inhibition; O75164; AlphaScreen JMJD2A-Tudor / H3K4me3 peptide binding; Potency, µM (titrated, usually from 114 µM), inactives show top-dose activity change, negative = inhibition, actives largely listed as inhibitors; actives 4.4% (n = 390,000); AID 504339; also: potency is read from the fitted curve at half-maximal effect; % is scaled to controls: 0 for no effect and ±100 for the full control effect; nearly all actives have a fitted effect of over 50% in size
# TDP1 block – blocks human tyrosyl-DNA phosphodiesterase 1. AID 485290. actives 0.28% (n = 350,000). Potency, µM (titrated, usually from 130 µM), for inactives: at the top dose activity change, negative = inhibition, usual class: inhibitors. Q9NUW8. recombinant TDP1, AlphaScreen DNA substrate cleavage; also: potency is read from the fitted curve at half-maximal effect; % is scaled to controls: 0 for no effect and ±100 for the full control effect; nearly all actives have a fitted effect of over 40% in size
# Target sequence (Q9NUW8 whole entry, looked up): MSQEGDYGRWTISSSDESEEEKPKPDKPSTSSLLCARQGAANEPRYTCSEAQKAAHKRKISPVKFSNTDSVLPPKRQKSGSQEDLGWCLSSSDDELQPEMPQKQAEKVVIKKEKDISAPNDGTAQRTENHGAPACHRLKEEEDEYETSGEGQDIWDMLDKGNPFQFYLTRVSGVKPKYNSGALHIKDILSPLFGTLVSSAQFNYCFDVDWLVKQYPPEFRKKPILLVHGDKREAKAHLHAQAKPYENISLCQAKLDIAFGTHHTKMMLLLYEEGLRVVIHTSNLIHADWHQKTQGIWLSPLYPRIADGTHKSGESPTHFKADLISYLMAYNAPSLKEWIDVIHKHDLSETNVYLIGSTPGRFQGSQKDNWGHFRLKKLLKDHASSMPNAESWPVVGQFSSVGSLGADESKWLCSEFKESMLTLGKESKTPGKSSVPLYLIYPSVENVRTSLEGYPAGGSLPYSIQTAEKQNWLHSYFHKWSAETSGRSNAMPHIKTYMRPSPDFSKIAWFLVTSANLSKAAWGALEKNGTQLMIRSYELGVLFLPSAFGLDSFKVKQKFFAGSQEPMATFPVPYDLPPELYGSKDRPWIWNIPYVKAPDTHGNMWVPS
#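 Here, a 5' biotin and 3' phosphotyrosine-FITC DNA oligonucleotide reports Tdp1 activity: intact substrate bridges AlphaScreen beads, while cleavage leaves a 3' phosphate and drops signal. All incubations at room temperature.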
# An asterisk follows results filed as active; ? = inconclusive; · = no result shown; [ ] = remark or other dose. Hits are enriched below; roughly 5.3% of the tested compounds scored in any of these assays. Unless noted, calls follow the shape of the dose curve; as a rule, active = well fitted inhibition curve with a large enough effect; inconclusive = small, poorly fitted or top-dose-only effect; inactive = no such curve, though single readings can be large or run the other way.
SMILES,Six1-Eya2 inh,CtBP-E1A blk,HP1b binding inh,BAZ2B inh,JMJD2A Tudor inh,TDP1 block
O=C(CCS(=O)(=O)c1ccc(Br)cc1)Nc1ccc(Br)cc1F,3,8,-25%,50µM*,-35%[57.1 µM],·
O=C1CCc2cc(S(=O)(=O)Nc3cccc(F)c3)ccc2N1,·,·,·,·,-17%,-3%
O=S(=O)(O)c1c(NS(=O)(=O)c2ccccc2)ccc2ccccc12,·,·,16%,·,89µM*,3%
Nc1nc(NCc2ccco2)nc(N2CCCCCC2)c1[N+](=O)[O-],?,9,?,50µM*,56µM*,11%
O=C(CSc1nc2ccccc2nc1Cc1ccc(Cl)cc1)N1CCCCC1,·,·,34%[57 µM],17%,7%,0%
Cc1ccc(-n2nc3c(=O)n(CC(=O)NC(C)C)nc(C)c3c2C)cc1,·,·,45%,-3%,8%,3%
CC1=CC(C)(C)N2C(=O)C(=Nc3ccc(O)cc3)c3cccc1c32,?,?,40µM*,35µM*,-29%[11.4 µM],7%
CCOC(=O)CSc1nnc2c3ccccc3n(CC)c2n1,1,-3,16%,3%,-13%,·
COc1ccc(-n2nc(C(=O)O)c3csc(N)c3c2=O)cc1,·,·,·,·,79µM*,-14%
CCOc1ccc(NS(=O)(=O)c2ccc(C(=O)N(C)C)s2)cc1,·,·,27%,-3%,-4%,6%
O=C(COc1cccc(C(F)(F)F)c1)N1CCN(c2ccc(O)cc2)CC1,12,0,79µM*,·,56µM*,-3%
CCN(CC)Cc1cc(Nc2c3ccccc3nc3c4ccccc4n(C)c23)cc(CN(CC)CC)c1O,?,-1,?,·,45µM*,·
Cc1ccc(CNC(=O)c2cc(NS(=O)(=O)c3ccc(C)cc3)ccn2)cc1,·,·,-3%,0%,-17%,6%
COc1ccc2c(c1)CC(NC(=O)Nc1cc(Cl)ccc1OC)CO2 (stereo unspecified),·,·,23%[57 µM],-1%,-8%,5%
C/C=C\C=C/C(=O)Nc1cccc(C2=NOC3(C2)C[C@@H](C(N)=O)N(C(=O)/C=C/CC)C3)c1 (stereo partly specified),0,-18,?,-17%,?,5%
COc1cc(OC)c(C2CC(=O)N3CN(c4ccccc4C)CSC3=C2C#N)cc1OC (stereo unspecified),·,·,·,56µM*,·,7%
COc1ccc(CCNC(=O)COc2ncnc3cc([N+](=O)[O-])ccc23)cc1,-4,-17,36%,0%,-11%,0%
CCN(CC)CCCOc1ccc(Cl)c(Cl)c1,13,-14,-49%,?,0.89µM*,-8%
COC(=O)c1scc(-c2ccc(C)cc2)c1S(=O)(=O)N1CCN(c2ccc(C)cc2C)CC1,·,·,?,-13%,-21%,10%
Cc1cc2c(cc1S(=O)(=O)CCC(=O)N1CCC(C)CC1)OCC(=O)N2,·,·,63%,23%,-7%,-1%
CC(=O)c1cccc(NC(=O)Cn2cc(C(=O)c3cccc(Cl)c3)c(=O)c3ccc(C)nc32)c1,·,·,22%,1%,6%,4%
CCCCn1c(SCc2ccccc2C#N)nc2c(sc3ccccc32)c1=O,·,·,30%,6%,-14%,-1%
CCN(C(=O)c1cc2c(s1)-c1ccccc1OC2)c1cc(Cl)ccc1OC,·,·,94%,42%,43%,0%
Cc1ccc2[nH]c3c(c2c1)CN(C(=O)CN1CCCc2ccccc21)CC3,-20,-17,?,-14%,28µM*,12%
COc1ccc(-c2cccc(NS(=O)(=O)c3ccc(NC(C)=O)cc3)c2)nn1,·,·,8%[57 µM],-4%,-17%,7%
